Inconclusive results are not listed. A call without a number means that no potency is given here. The source made the active and inactive calls. Calls come from the whole dose curve; as a rule, active = well fitted inhibition curve with a large enough effect; inconclusive = small, poorly fitted or top-dose-only effect; inactive = no such curve, though single readings can be large or run the other way.

This is an account of results in PubChem BioAssay (NCATS).
Potency is the fitted concentration of half-maximal effect.

This assay concerns the target Retinaldehyde dehydrogenase 3 (Homo sapiens) (UniProt P47895). The assay can be described thus: qHTS for Inhibitors of the Aldehyde Dehydrogenase Family (ALDH1A3) Primary screen (AID 2061315). The following applies: ALDH inhibition qHTS; series mostly up to 56 µM. For orientation: qHTS replaces the single test concentration by a dilution series.
As to `C[C@]12CC[C@@H]3c4ccc(O)cc4CC[C@H]3[C@@H]1C[C@@H](O[C@@H]1O[C@H](C(=O)O)[C@@H](O)[C@H](O)[C@H]1O)[C@@H]2O`, the Potency result was “inactive”. The result for `C=C[C@H]1[C@H](O[C@@H]2O[C@H](CO)[C@@H](O)[C@H](O)[C@H]2O)OC=C(C(=O)OC)[C@H]1CC=O` reads “inactive”; that for `CCN(CC)CCCCCCNc1cc(OC)cc2c(C)ccnc12`, 2.51 µM (active); that for `CC[C@@H](O)C[C@@H]1C(C)=C[C@@H]2CCCC[C@@H]2[C@@]1(C)C(=O)O`, “inactive”. As to `CCCCc1ccc(NS(=O)(=O)c2ccc(F)cc2)cc1`, the Potency entry is “inactive”. Next, `O=C(/C=C/c1ccc(O)cc1)OC[C@H]1O[C@@H](OC(=O)/C=C/c2ccccc2)[C@H](O)[C@@H](O)[C@@H]1O`: “inactive”. For `C[C@]1(OC(=O)/C=C\c2ccc(O)cc2)C[C@@H](O)[C@]2(O)C=CO[C@@H](O[C@@H]3O[C@H](CO)[C@@H](O)[C@H](O)[C@H]3O)C12` (some centres not stated), the Potency entry is “inactive”. Consider `CCC[C@@H]1O[C@@H]2C[C@H]3[C@@H]4CCC5=CC(=O)C=C[C@]5(C)[C@H]4[C@@H](O)C[C@]3(C)[C@]2(C(=O)CO)O1`, for which the Potency entry was “inactive”. Next, `O=C(O)c1ccnc2cc(C(OCC3CCC(F)(F)CC3)c3ccccc3Cl)[nH]c12` (configuration not stated): “inactive”; `NC1Nc2ccccc2C1(N)CC1NC(=O)C(Cc2ccccc2)NC(=O)C(Cc2ccccc2)NC1=O` (configuration not stated): “inactive”. For the molecule `CN1[C@@H]2CC[C@H]1CC(NC(=O)n1c(=O)[nH]c3ccccc31)C2` (some centres not stated), the Potency entry was “inactive”. Next, `C=C1CCC[C@]2(C)CC[C@@H](C(=C)C(=O)O)[C@H](O)[C@@H]12`: “inactive”.
